# The whole screen tested about 290,000 compounds, of which about 3,000 (1%) were called active. The sample holds actives, similar compounds and a random draw of the others, so the mix is not that of the screen. A number with no mark means an inactive call. Cut-off read from the data, not from the text of the source: active = inhibition mostly above about 36% (no sharp cut-off); inactive = mostly below about 34%.
# Experiment: inhibition of NOD1-driven NF-kB reporter – cell-based, luminescence, uHTS, primary screen (AID 1578);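 note: HEK-293T reporter cells stimulated with the NOD1 agonist gamma-tri-DAP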
# Settings: NOD1-driven NF-kB luciferase reporter cells, at 4 µM, hits give high values
row,Compound,inhibition
1,CN(C)S(=O)(=O)c1cccc(NC(=O)c2cnccn2)c1,-27.8%
2,CC(C)COC(=O)c1cccc2c1-c1ccccc1/C2=N\O,14.1%
3,Fc1ccccc1/C=C1\CCCC2=C1Nc1nnnn1C2c1ccccc1F (stereo not drawn),11.4%
4,CCOc1ccc(/C=N/N2C(=O)C(CC(=O)Nc3ccc(F)cc3F)SC2=NC)cc1OC (stereo not drawn),-23%
5,C=CCN(Cc1cc(OC)ccc1OC)S(=O)(=O)N(C)C,3.4%
6,CC(=O)c1cccc(NC(=O)Cn2c(=O)oc3cc(S(=O)(=O)N4CCCC4)ccc32)c1,-4.9%
7,O=C(C1CC1)N1N=C(c2ccncc2)CC1(O)C(F)(F)F (stereo not drawn),-21.3%
8,CCOc1cc(C2NC(=O)NC(c3ccccc3)=C2C(C)=O)ccc1OCC(N)=O (stereo not drawn),14.5%
9,CCCCNC(=O)C1CCN(C(=O)C2CCN(S(=O)(=O)c3ccc(C)cc3)CC2)CC1,-21.1%
10,Nn1cc(-c2ccccc2)nc1SCC(=O)Nc1cccc(S(N)(=O)=O)c1,3.3%
11,O=C(N/N=C/c1ccc(N2CCOCC2)cc1)c1ccccc1OCCOc1ccccc1,58.8% (active)
12,NC(=S)NN=C1c2cc(S(=O)(=O)N3CCOCC3)ccc2-c2ccc(S(=O)(=O)N3CCOCC3)cc21,-20.4%
13,O=Cc1cn(CCC(=O)O)nc1-c1cccc2ccccc12,-38.4%
14,CCOC(=O)c1c(C)[nH]c(C)c1S(=O)(=O)N(C)CC(=O)NCc1cccc(Br)c1,-19.6%
15,Cc1cc(-c2ccc(C)c(S(=O)(=O)NCc3cccc(Br)c3)c2)on1,-20.4%
16,N=C1C(c2nc3ccccc3s2)=C(O)CN1NC(=O)c1ccccc1[N+](=O)[O-],-23%
17,N/C(=N\OC(=O)c1cc(Cl)ccc1Cl)c1ccccn1,9.6%
18,Cc1ccc2cc(C=O)c(Cl)nc2c1,-3.3%
19,O=S(=O)(c1ccc(S(=O)(=O)N2CCC(O)CC2)cc1)N1CCCC1,29.3%
20,O=C1COc2ccc(C(=O)COC(=O)CCc3ccc(S(=O)(=O)N4CCOCC4)cc3)cc2N1,1.2%
21,CCN1CCN(S(=O)(=O)c2cc(OCC(=O)NC3CCCCC3)c(C)cc2Cl)CC1,26.3%
22,CCCN1CN(Cc2ccccc2)CNC1=S,-23.1%
23,CN(/N=C/c1cc(Cl)ccc1O)C1=NS(=O)(=O)c2ccccc21,30.8% (active)
24,CCN(CC)CC(=O)Nc1cccc(S(=O)(=O)N2CCCC2)c1,-15.1%

row,Compound,inhibition
1,COc1ccc(NC(=O)c2cc(-c3ccc(OC)c(OC)c3)on2)cc1OC,-8.9%
2,CCCCOc1nc2ccccc2nc1C(C#N)S(=O)(=O)c1ccccc1 (stereo not drawn),79.5% (active)
3,CCOc1ccccc1NC(=O)Nc1cnccn1,11.8%
4,O=C(CCC(=O)NCCCc1ccccc1)NCCCc1ccccc1,80.7% (active)
5,Cc1ccc(S(=O)(=O)C(C#N)c2nc3ccccc3nc2N2CCCCC2)cc1 (stereo not drawn),-4.7%
6,COc1cc(/C=N/Nc2nc(-c3ccc(S(=O)(=O)N(C)C)cc3)cs2)ccc1O,31.8% (active)
7,CC(C)c1ccc(C(=O)NCc2ccc(Cl)cc2)cc1,-22.8%
8,N#C/C(=C(/O)COC(=O)c1ccc(O)cc1)c1nc2ccccc2[nH]1,-5.6%
9,O=S(=O)(c1cccs1)N1CCN(S(=O)(=O)c2cccs2)CC1,-16.1%
10,Cc1ccc2nc(N3CCN(S(=O)(=O)c4ccc(C)c(Cl)c4)CC3)c(C#N)cc2c1,-0.6%
11,Cc1ccc2c(c1)C1CN(C)CCC1N2C(=S)NC(=O)c1ccc(Cl)cc1Cl (stereo not drawn),-10.8%
12,Cc1nc2c(c(C)nn2-c2ccccc2)c(C)c1Cl,6.2%
13,O=C(O)CSc1c(-c2ccccc2)c2cc(Cl)ccc2[nH]c1=O,-28.5%
14,CC1CC(C)CN(S(=O)(=O)c2ccc(Oc3ccc([N+](=O)[O-])cc3)cc2)C1 (stereo not drawn),36.9%
15,CCN1C(=O)N(S(=O)(=O)C(F)(F)F)[C@@H](c2ccccc2)C(C(=O)OC)=C1C,0.6%
16,O=C(NCCCN1CCOCC1)c1cccc(S(=O)(=O)Nc2cc(Cl)ccc2Cl)c1,-34.3%
17,O=C1c2cccc3cc([N+](=O)[O-])cc(c23)C(=O)N1/N=C/c1ccc(O)cc1O,8.5%
18,CCN(CC)C(=S)SC1CCCCN(C(=O)c2ccccc2)C1=O (stereo not drawn),65.6% (active)
19,O=c1cc(COc2ccc(Cl)c(Cl)c2)nc2sccn12,-5.4%
20,CCSc1nnc(NC(=O)c2ccc(Br)s2)s1,-37.5%
21,O=C(Nc1ccccc1)NC1CS(=O)(=O)CC1O (stereo not drawn),-16.3%
22,C=C(C(=O)c1ccccc1)C(C)C(=C)C(=O)c1ccccc1,99% (active)
23,Cc1cc(C)cc(NC(=O)c2ccc(CN3CCc4ccccc4C3)cc2)c1,39.1%
24,c1ccc(COc2cccc(CNCc3cccs3)c2)cc1,-31.8%

row,Compound,inhibition
1,C=CCSc1nc(C)c(Cc2cccc3ccccc23)c(=O)[nH]1,41.9% (active)
2,Cc1ccc(C(=O)CSc2nnc3c4ccccc4nc(C(C)(C)C)n23)cc1,92.5% (active)
3,CCN1CCN(C(=O)Cn2nc(C)c3sc4ccccc4c3c2=O)CC1,-12.8%
4,Cc1cccc(-c2cc3c(nn2)-c2ccccc2C3=O)c1,-99%
5,CC(C)CC(=O)c1c[nH]c(C(=O)O)c1,-16.9%
6,O=C(NCc1cn2ccccc2n1)c1ccc(Br)o1,-10.7%
7,CCCc1n[nH]c2c1C(=O)C(C(=O)OC)C(C)(C)C2 (stereo not drawn),11.5%
8,Cc1ccc2oc(/N=C(\N)NC(=O)C3CC3)nc2c1,-13.8%
9,N#CC(c1nc2ccccc2nc1OCCO)S(=O)(=O)c1ccccc1 (stereo not drawn),-3.6%
10,COCCN1Cc2cccc(C(=O)Nc3cccc(-c4nc5ccccc5[nH]4)c3)c2C1=O,-5.5%
11,CCN(CC)S(=O)(=O)c1ccc(Cl)c(NC(=O)COC(=O)c2ccc(O)cc2)c1,21.8%
12,Cc1cc(Cl)c(S(=O)(=O)Nc2cc(S(=O)(=O)N3CCOCC3)ccc2F)cc1OCC(N)=O,-11.8%
13,CCCn1c(N)c(Sc2ccccc2)c(=O)n(CCC)c1=O,17.2%
14,O=c1c(Cc2ccc(F)cc2)c(O)ccn1C1CC1,51.7% (active)
15,COc1cccc2c1cc1c(=O)n(CC(=O)N3CCCCCC3)nc(C)n12,-16%
16,O=C(Nc1ccccc1Br)c1ccccc1-c1ccccc1,-10.7%
17,CN=c1scc(-c2cccs2)n1/N=C/c1ccccc1O,107% (active)
18,COc1ccc(Nc2nc3ccccc3nc2NS(=O)(=O)c2cccs2)cc1,39.2%
19,Cc1ccc(NC(=O)CCC(=O)OCC(=O)c2ccc(Oc3ccc([N+](=O)[O-])cc3)cc2)cc1C,-7%
20,N#Cc1c(Cl)nsc1NC(=O)c1ccccc1,89.1% (active)
21,Cc1ccc(C2C(C=Nc3c(C)n(C)n(-c4ccccc4)c3=O)=C(c3ccccc3)Oc3ccccc32)cc1 (stereo not drawn),29.1%
22,O=C1C(Cl)=C(NCCCO)C(=O)c2ccccc21,-20.7%
23,O=C(c1cccc(Oc2ccc([N+](=O)[O-])cc2Cl)c1)N1CCOCC1,-7.9%
24,CCCCC(=O)Nc1cc2nn(-c3ccc(OC)cc3)nc2cc1C,-94.7%

row,Compound,inhibition
1,Cc1nc([N+](=O)[O-])c(Br)n1CC(=O)c1ccccc1,28.9%
2,COC(=O)C(=Cc1ccccc1[N+](=O)[O-])C(=O)OC,28.4% (active)
3,COc1ccccc1Nc1nc(-c2c(C)nc3ncccn23)cs1,61.6% (active)
4,COc1ccc(NC(=S)N2CCC(NC(=O)c3ccc(F)cc3)CC2)cc1,-29%
5,CCN1CCN(Cc2ccc(NC(=O)c3ccc(C)c(NC(=O)C(=O)c4c[nH]c5ccccc45)c3)cc2C(F)(F)F)CC1,67.1% (active)
6,CN1CCN(c2ccccc2NC(=S)NC(=O)c2cc3ccccc3o2)CC1,5.8%
7,CC1CCc2cc(F)ccc2N1C(=O)CCl (stereo not drawn),66.7% (active)
8,CCCn1nc([N+](=O)[O-])c(C(C#N)c2nc3ccccc3o2)c(Cl)c1=O (stereo not drawn),80.5% (active)
9,CC(=O)c1cc2c(cc1NC(=O)CCCC(=O)O)OCO2,-9.2%
10,COc1cc2ccccc2cc1C(=O)Nc1ccc(N2CCN(C(=O)C(C)C)CC2)cc1,17.8%
11,O=C(O)c1cccc(COc2ccc(CO)cc2Cl)c1,99.2% (active)
12,O=C(CC1COc2ccccc2O1)Nc1ccccn1 (stereo not drawn),-29.1%
13,CC(C)c1ccc(NC2CCCN(C(=O)c3ccc(N4CCOCC4)cc3)C2)cc1 (stereo not drawn),-4%
14,CCOC(=O)C(C)n1nc(-c2ccccc2)c2ccccc2c1=O (stereo not drawn),36.3% (active)
15,Cc1csc2c(N3CCN(C(=O)Nc4ccccc4)CC3)ncnc12,7.4%
16,COC(=O)c1ccc(Cl)c(NC(=O)c2ccc(-c3ccccc3)cc2)c1,6%
17,COc1ccccc1NS(=O)(=O)c1cc(NC(=O)c2cc3ccccc3oc2=O)ccc1C,42.3%
18,Cc1ccc(C(=O)COC(=O)CCC(=O)Nc2cc(Cl)ccc2Cl)cc1[N+](=O)[O-],7.9%
19,Cn1c(=O)c(C(=O)Nc2cnccn2)c(O)c2ccccc21,-52.8%
20,CC1CCCC(NC(=O)COC(=O)Cc2cn3ccsc3n2)C1C (stereo not drawn),6.7%
21,CC(=O)C1=C(O)C(=O)N(Cc2ccco2)C1c1cccc(F)c1 (stereo not drawn),-28%

# Source: PubChem BioAssay AID1578 (Sanford-Burnham Center for Chemical Genomics, 2009)
